According to the supplement of paper PMC6555819:

How the values were obtained:
Assay in all cases: PBM binding z-score (relative to random genomic background probes); higher = stronger binding; sequences stand for … in GC…GCGATTGACAGCGTAGAATGAAGG
[1] = test system: PPARg:RXRa DBDmut IVT, anti-RXR (DBD mutation: RXRa K156A/R161A, NR concentration 270 nM, RXRa partner concentration 90 nM)
Summary of the method: (§1)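 Binding z-scores were set against random background probes. The data came from custom Agilent 4×180K protein-binding microarrays carrying double-stranded probes with 34-nt variable regions, incubated 1 h with ligand-free nuclear receptor dimers. Partner-specific antibodies detected binding, and scanned fluorescence was regression-normalized.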

[2] = test system: PPARg:RXRa IVT, anti-PPARg (NR concentration 270 nM, RXRa partner concentration 90 nM)
Summary of the method: as §1

[3] = test system: PPARg DBDmut:RXRa IVT, anti-PPARg (DBD mutation: PPARg1 K132A/R137A, NR concentration 270 nM, RXRa partner concentration 90 nM)
Summary of the method: as §1

[4] = test system: PPARg DBDmut IVT, anti-PPARg (DBD mutation: PPARg1 K132A/R137A, NR concentration 270 nM)
Summary of the method: as §1

[5] = test system: PPARg homodimer (NR concentration 180 nM)
Summary of the method: as §1

[6] = test system: PXR:RXRa (NR concentration 270 nM, RXRa partner concentration 90 nM)
Summary of the method: as §1

[7] = test system: PXR homodimer (NR concentration 270 nM)
Summary of the method: as §1

[8] = test system: RARa:RXR (NR concentration 270 nM, RXRa partner concentration 90 nM)
Summary of the method: as §1

[9] = test system: RARa homodimer (NR concentration 270 nM)
Summary of the method: as §1

[10] = test system: RARb:RXRa (NR concentration 270 nM, RXRa partner concentration 90 nM)
Summary of the method: as §1

Sequence	PBM binding z-score [1]	PBM binding z-score [2]	PBM binding z-score [3]	PBM binding z-score [4]	PBM binding z-score [5]	PBM binding z-score [6]	PBM binding z-score [7]	PBM binding z-score [8]	PBM binding z-score [9]	PBM binding z-score [10]
AGAATGAGCTTATTAAGATCAGGGAATTGCGGTC	-0.544	-0.262	0.296	0.244	-0.453	-0.238	-0.13	-0.065	-0.11	-0.496
TCTCGGAGGACACGAAAGGTCACAGCTCGACATC	2.07	2.97	0.919	0.445	3.93	5.57	1.09	6	2.7	4.78
CCTCGTAGGACAACAGGAGGTCAGAGCTGCCAGA	0.397	0.633	-0.938	-1.38	1.75	2.08	0.26	2.37	0.699	2.56
CCTACTGGGCCACGGTCATTGATCAGTCAAAGCA	4.71	5.29	-0.475	-0.479	0.397	-0.436	-0.0793	-0.106	-0.863	1.56
GCTAGCAGGCCATTAGGGTCACTCAATGACGGGC	1.02	1.61	-0.521	-1.36	0.4	2.86	1.38	2.85	-0.0554	2.42
CGTCCAAGGCCAGCAGGTCAGTGAAAGCGACGTG	0.153	-0.0441	-0.768	-0.983	0.0229	0.29	-0.389	0.692	-1.23	2.36
ATCTCTAGGTAACCAAGTTCAGTGCATGCCGAAC	3.99	3.29	0.293	0.732	0.815	2.2	2.24	1.03	0.856	1.37
CGTCCAAGGTGAAGGTCAGTGAAAGAGACTCGAA	1.92	2.94	-0.298	-0.465	0.911	1.43	-0.222	2.11	0.387	3.93
TGAATGAGGTTAAAGATCACGGAACGTGGCGTCG	2.31	3.53	0.896	0.358	0.7	2.94	-0.299	4.67	0.0716	2.18
TAATATAGGTAAAGGTGAAAGTCGAACGATATGA	6.04	6.44	2.33	2.3	2.1	1.02	0.701	1.8	1.92	2.03
CATACAGGGTCTGCTAGGCCAGAGTAGGGACGGC	-0.963	-0.162	-0.142	-0.562	0.266	-0.649	-0.0998	-0.482	0.212	0.183
TGTCTAAGTTCAAAGGTAACGTAAGTATCCACAC	-0.293	1.97	0.709	1.14	1.56	5.3	3.65	4.93	0.919	3.93
CGAGCTAGGTCATCCAGGACAGTGAATACATTGA	3.44	3.06	0.0496	-0.51	1.51	1.88	0.935	2.15	0.298	3.85
AATCAAAGTTCATCTAGGTAACGTAAGATATGCT	0.153	2.87	1.79	1.11	2.75	4.95	7.06	3.24	1.38	5.22
GCTAGTTGGTCAGTAACAGGTCACACACCGGTCG	0.713	1.57	-0.131	0.285	1.45	1.85	0.169	2.32	1.15	2.24
CCGACTGGGGCAAAGGTTCCCATACTCAGTACGA	4.43	4.51	-0.428	-0.816	-0.0222	-0.128	-0.291	0.588	0.117	0.831
TCATAAAGGTAAAAGGTGAAAGTCGGTGTGGTAA	3.49	3.5	0.634	0.86	2.26	2.56	0.65	4	1.25	2.54
CATTACGGGTCAAGGTTATAGCACGGGTGGTACG	3.5	4.53	0.969	1.08	2.26	3.72	0.701	4.69	1.58	4.43
CGAGCTAGGTCATTGACAGGACAGTGAATAGTAA	3.51	2.78	0.0808	-0.146	0.918	1.54	0.31	2.18	-0.128	3.66
ACTATTAGTTGACCTAGGGCAACCGATACGACGC	1.31	2.56	0.917	1.25	1.64	2.05	0.901	2.79	0.637	2.18
ATATATAGGTTAAGGGTCATTCAGGTTGGTTCGC	7.29	7.49	2.46	2.9	4.36	5.67	3.53	6.57	3.52	3.92
ATATGTAGGTCACATCCGGGTCATTCAGGCTATG	8.71	8.92	2.83	2.12	3.45	5.25	2.96	5.31	0.84	4.34
GCTTACGGGTCAAAGGTTATAGAATGAATAGAAT	4.71	5.44	1.37	1.09	1.73	6.07	0.466	8.42	0.715	4.59
CGTCCAACGTCAAAGGTCAGTGAAGAGATGACGG	-0.294	1.63	-0.376	-0.0246	3.55	3.58	0.376	5.04	1.79	4.24
ACTATTAGTTGAAACGAGGGCAACCGATAGGTTG	0.662	1.73	1.09	0.692	0.274	2.71	0.569	1.38	0.873	1.27

Sequence	PBM binding z-score [1]	PBM binding z-score [2]	PBM binding z-score [3]	PBM binding z-score [4]	PBM binding z-score [5]	PBM binding z-score [6]	PBM binding z-score [7]	PBM binding z-score [8]	PBM binding z-score [9]	PBM binding z-score [10]
CTACCTAGGTGAACAAGGTCGTTGATTACTATTC	4.5	3.81	0.734	0.335	1.52	2.25	1.14	1.95	0.759	1.5
CATCCTAGGTCAGGGCCAGTATAGGAGGAACGTT	3.29	3.82	0.575	-0.518	1.36	0.842	-0.294	1.65	0.477	3.65
CGTGCAAGGTCATAGGAGGTCAGTGAAGACAGAT	3.54	4.74	1.77	-0.0772	4.07	7.21	4.19	6.63	2	5.41
AGATGTAGGTTACATCCGGGTCATTCAGGCTATG	7	7.07	0.707	1.29	1.58	3.72	2.06	3.68	-0.0966	2.24
CCTACTGGGCCATCAGCTCATTGATATCAACGTT	3.97	3.36	-0.394	-0.205	-0.413	-0.673	-0.788	-0.689	-0.576	-0.0601
CCTTATGGGTCAAGGTTATAGCACGGGTGGTACG	4.52	5.46	1.19	0.531	2.47	2.43	0.248	3.32	0.847	3.63
GCTCGGAGGACAAGGTCAGAACTTTGTCCGTAGA	-0.664	0.754	-0.824	-0.981	0.718	1.87	-0.398	2	-0.812	3.2
GCTAGTTGGTCAGTAAAAGGTCATACACCGGTCG	0.651	2.38	-0.0949	-0.0441	3.01	4.5	1.09	5.05	1.09	3.94
ATCTCTAGGTAAAGATAGTTCAGTCAATGCAAAT	2.07	1.73	0.964	1	0.843	1.05	0.38	0.522	0.556	0.692
CCTACTGGGCCACAAAGGTCATTGATGCCGATAA	4.98	5.53	0.0367	-0.795	3.95	5.34	5.11	5.76	1.78	4.2
GTACCAAGGTGTATAGGTCGTTGATGAGTAGGCG	0.000885	0.719	-0.0523	0.342	0.75	0.265	0.0316	0.833	0.17	0.755
ACAGACAGGTGAGTGAAGATAACTCAGCTGGACG	0.148	0.126	0.243	0.332	-0.119	-0.523	-0.597	-0.226	0.147	0.137
TGAATGAGGGTATAAGATCAGGGAACGTTGCAAA	0.322	0.573	0.938	0.423	0.497	0.178	0.202	0.234	-0.0465	0.303
CAGCCTAGGTCAGGGCCACTATAGGAGGAACGTT	1.2	1.84	-0.722	-1.19	0.834	0.356	-0.684	0.936	-0.384	3.44
TCTAGTTGGTCAGGGAGGTCACACACGACGGGTA	2.21	3.14	0.418	0.586	2.66	4.14	1.55	4.2	1.51	3.63
ATATGTAGGTTAAGGGTGATTCAGGTTGGTTCGC	7.67	6.98	1.59	1.38	3.75	1.63	1.19	1.72	1.64	1.54
GTTACAGGGTCAGCTAGAGGCCAGAGTATGGAAA	1.9	2.79	0.0715	-0.0967	2.41	3.39	0.141	3.88	0.709	4.27
CCTTACGGGTCAAGGTTATTGCACGGGTGGTACG	2	3.61	-0.367	-0.115	2.22	3.62	0.512	4.2	0.978	4.12
GGAACGAGGGTAAAGTTGATAGCATCTGTCGACG	2.48	2.91	0.376	-0.666	0.544	0.0856	-0.214	0.287	-0.126	0.952
GCTGCTAGGTCAAATGATGGTCAGCTAAAGCTCG	5.24	4.16	-0.0492	-0.751	1.73	1.82	-0.505	3.18	-0.123	4.13
GATACAGGCTCAGCTAGAGGCCAGAGTATGGAAA	-1.07	-0.379	-0.391	-1.01	-0.531	-0.951	-0.872	-0.733	-0.86	-0.294
TCGAGTAGGTTACCAATTGGGCATTCAGCTTTCT	3.77	2.73	-0.446	-0.0338	-0.44	0.0575	-0.745	0.253	-0.895	0.606
ATCTCTAGGTAAGCCTCAGTTCAGTGAAGAACGC	2.22	1.13	-0.0785	0.191	0.657	1.23	0.98	0.356	0.375	0.44
CCTAGCAGGCCAGAGTCACTCAAGCATTTCGCTT	0.697	-0.158	-1.34	-1.29	0.134	-0.712	-0.709	-0.507	-0.47	-0.0457
